Common to all, as to assay type: functional
Assay [1] relates to Plasmodium falciparum. As to the kind of experiment: GSK_TCMDC: Inhibition of Plasmodium falciparum 3D7 in whole red blood cells, using parasite LDH activity as an index of growth. Test compounds present at 2uM.
Assay [2] deals with Plasmodium falciparum. As to the kind of experiment: GSK_TCMDC: Inhibition of Plasmodium falciparum Dd2 in whole red blood cells, using parasite LDH activity as an index of growth. Test compounds present at 2uM.
The next assay relates to HepG2. As to the kind of experiment: GSK_TCMDC: Percent inhibition of human HepG2 cell line. Test compounds present at 10uM.

As to `Cl.Cn1c2ccccc2c2c3ccccc3c(CNC(CO)(CO)CO)cc21`, the Inhibition (as a rule, the share of the control response that was lost under treatment) came to 96% with Plasmodium falciparum [1], 78% with Plasmodium falciparum [2] and 67% in the assay on HepG2.
Regarding `COc1cc2c(cc1S(=O)(=O)c1ccc(NC(=O)c3cc4ccccc4s3)cc1)CCN(C)CC2`, the Inhibition in the assay with Plasmodium falciparum [1] is reported as 100%; in the assay on Plasmodium falciparum [2], 88%; in the assay on HepG2, 21%.
In the case of `COc1ccc(-c2ccc(NC(=O)c3cccc(Cl)c3)cc2)cc1CN1CCCC1.O=C(O)C(F)(F)F`, the Inhibition with Plasmodium falciparum [1] stood at 100%; in the assay on Plasmodium falciparum [2], 84%; in the assay with HepG2, 35%.
For `CCc1cc(C(=O)c2cccc(C)c2)c(NC(=O)CN2CCN(C(=O)c3ccco3)CC2)s1`, in that order: 91%, 85% and 0%.
On to `Cc1ccc(C(=O)Nc2ccc(Nc3ccnc4cc(-c5nccs5)ccc34)cc2O)cc1.Cl`, for which the Inhibition in the assay on Plasmodium falciparum [1], with Plasmodium falciparum [2] and in the assay with HepG2 was 100% in each case.
For the compound `Cc1nn(C)c(C)c1CN(Cc1nc(-c2cccc(Oc3ccccc3)c2)oc1C)C1CC1`, the Inhibition in the assay with Plasmodium falciparum [1] is 100%; in the assay on Plasmodium falciparum [2], 98%; in the assay on HepG2, 7%.
On to `O=C(Nc1cccc(-c2ccc(CN3CCCC3)cc2)c1)c1ccc(F)cc1.O=C(O)C(F)(F)F`, for which the results for the Inhibition in the assay on Plasmodium falciparum [1], in the assay on Plasmodium falciparum [2] and in the assay with HepG2 were 92%, 9% and 23%, respectively.
As to `O=C(Nc1cc(F)cc(F)c1)NC1CCN(CCCCCNC(=O)C2CC2c2ccc(Cl)c(Cl)c2)CC1` (centres undefined), the Inhibition worked out at 100% with Plasmodium falciparum [1], 6% with Plasmodium falciparum [2] and 49% in the assay on HepG2.
On to `O=C(O)C(F)(F)F.O=c1[nH]ccc2nc(N[C@@H]3CCNC3)nc(Nc3cc(Cl)cc(Cl)c3)c12`, for which the Inhibition turned out to be 100% in the assay with Plasmodium falciparum [1], 99% in the assay with Plasmodium falciparum [2] and 99% with HepG2.
Consider `CN1CCCC1CNS(=O)(=O)c1ccc(C(=O)NCC2CC2)cc1.O=C(O)C(F)(F)F` (centres undefined), for which the values for the Inhibition with Plasmodium falciparum [1], in the assay with Plasmodium falciparum [2] and in the assay with HepG2 were 91%, 0% and 17%, respectively.
As to `CCN(CC)CCN(Cc1ccc(-c2ccc(C(F)(F)F)cc2)cc1)C(=O)Cn1c(CCc2cccc(F)c2F)nc(=O)c2ccccc21.O=C(O)C(O)C(O)C(=O)O`, the Inhibition with Plasmodium falciparum [1] is reported as 97%; in the assay on Plasmodium falciparum [2] it was 60%; in the assay on HepG2, 49%.
The matching figures for `CC(C)(C)C1CC(=O)CC2C(=O)N(c3ccc(Br)cc3)C(=O)C21` (centres undefined): 94%, 7% and 0%.
With `Cc1cccc2nc(-c3cccc(-c4cccc(CNCc5ccc(S(C)(=O)=O)cc5)c4)c3)[nH]c12.O=C(O)C(F)(F)F`, the Inhibition turned out to be 100% in the assay on Plasmodium falciparum [1], 66% in the assay with Plasmodium falciparum [2] and 13% in the assay on HepG2.
In the case of `CCOc1ccc(-c2nonc2NC(=O)CC(C)C)cc1OCC`, the results for the Inhibition in the assay on Plasmodium falciparum [1], in the assay on Plasmodium falciparum [2] and with HepG2 were 92%, 37% and 0%, respectively.
The matching figures for `CCC(CC)n1c(C)cc2c3c(N)nc(N)nc3ccc21`: 95%, 95% and 61%.
As for `CC(C)Sc1nc(-c2ccccc2)nc2c1COC(C)(C)C2`, the Inhibition with Plasmodium falciparum [1] stood at 98%; in the assay on Plasmodium falciparum [2] it was 41%; in the assay on HepG2 it was 2%.
As for `Cc1ccc(O)cc1Nc1ccnc2cc(-c3csc(CNCCN4CCOCC4)n3)ccc12`, the Inhibition worked out at 100% in the assay with Plasmodium falciparum [1], 99% in the assay on Plasmodium falciparum [2] and 6% in the assay with HepG2.
For `CCN(CC)CCCN(C(=O)Nc1ccc(C#N)cc1)c1nc(-c2ccc(F)cc2)cs1`, in that order: 99%, 68% and 36%.
For `Cc1ccc(NC(=O)N2CCC(n3c(-c4ccccc4)nc4cccnc43)CC2)cc1F`, the figures for the Inhibition with Plasmodium falciparum [1], in the assay on Plasmodium falciparum [2] and in the assay on HepG2 were 96%, 85% and 23%, respectively.
Take `CS(=O)(=O)Nc1ccc(-c2ccc3ccnc(N)c3c2)cc1.O=C(O)C(F)(F)F`: the Inhibition in the assay on Plasmodium falciparum [1] amounted to 85%; in the assay on Plasmodium falciparum [2], 75%; in the assay on HepG2 it was 31%.
Take `Cc1cccc2nc(-c3ccc(-c4ccc(CN5CCCCC5)cc4)cc3)[nH]c12.O=C(O)C(F)(F)F`: the Inhibition in the assay on Plasmodium falciparum [1] was determined as 100%; with Plasmodium falciparum [2], 99%; with HepG2 it was 27%.
As to `O=C(Nc1cccc(-c2ccc(NCCCN3CCCC3)nc2)c1)c1ccccc1`, the Inhibition with Plasmodium falciparum [1] is listed as 100%; in the assay on Plasmodium falciparum [2], 21%; in the assay on HepG2, 22%.
As to `O=C(CNC(=O)c1ccc(O)cc1)Nc1cccc(-c2cccc(-c3nc4cc(C(F)(F)F)ccc4[nH]3)c2)c1`, the results for the Inhibition with Plasmodium falciparum [1], with Plasmodium falciparum [2] and with HepG2 were 96%, 28% and 63%, respectively.
In the case of `CC(O)C1CCCCN1C(=O)c1cccc(-c2cccc(-c3nc4cc(C(F)(F)F)ccc4[nH]3)c2)c1` (centres undefined), the Inhibition in the assay on Plasmodium falciparum [1] was 100%; with Plasmodium falciparum [2], 100%; in the assay on HepG2, 32%.
Regarding `Cc1cc(=O)c2cc(-c3ccc(OC(F)(F)F)cc3)ccc2[nH]1`, the Inhibition in the assay on Plasmodium falciparum [1] is reported as 96%; in the assay on Plasmodium falciparum [2], 95%; in the assay on HepG2 it was 0%.
On to `CCc1ccc(NC(=O)c2ccc(CN3CCCN(Cc4cccc(O)c4)CC3)cc2)cc1.O=C(O)C(F)(F)F`, for which the Inhibition turned out to be 100% in the assay with Plasmodium falciparum [1], 55% in the assay with Plasmodium falciparum [2] and 51% in the assay with HepG2.
As to `Cc1ccccc1OCCCN1CCN(CC(c2ccc(F)cc2)N2CCN(C(C)C)CC2)CC1.Cl` (centres undefined), the Inhibition worked out at 99% in the assay on Plasmodium falciparum [1], 64% with Plasmodium falciparum [2] and 20% with HepG2.
As to `Cl.N=C(N)Nc1ccc(CCc2ccc(NC(=N)N)cc2)cc1`, the Inhibition in the assay on Plasmodium falciparum [1] is reported as 96%; with Plasmodium falciparum [2], 95%; with HepG2, 57%.

The values are drawn from ChEMBL document CHEMBL1157539, “Thousands of chemical starting points for antimalarial lead identification” (Nature, 2010).
